For some assays here: Results with a measured potency or affinity are listed apart. Activity calls are given as the source filed them. How the calls were made is not given here.
Each compound was assayed against Plasmodium falciparum protein kinase 6 (PK6, PF3D7_1337100) (UniProt Q8IDW1) (assay: PfPK6 kinase inhibitors, biochemical, TCAMS library (AID 1159586)). Details: recombinant PfPK6, Kinase-Glo ATP depletion luminescence.
Plasmodium falciparum protein kinase 6 (PK6, PF3D7_1337100), sequence (Q8IDW1 1-305): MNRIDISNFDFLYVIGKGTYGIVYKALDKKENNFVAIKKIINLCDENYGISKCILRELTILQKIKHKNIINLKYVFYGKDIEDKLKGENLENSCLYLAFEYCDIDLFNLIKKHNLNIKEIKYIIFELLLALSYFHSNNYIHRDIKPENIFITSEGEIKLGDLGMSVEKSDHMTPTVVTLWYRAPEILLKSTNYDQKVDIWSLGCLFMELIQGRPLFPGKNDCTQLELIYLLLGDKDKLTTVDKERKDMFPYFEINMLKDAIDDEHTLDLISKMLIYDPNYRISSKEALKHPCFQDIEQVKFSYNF

outcome, inactive:
COC(=O)c1ccc(CCCNCC(O)c2cccc(C(F)(F)F)c2)cc1 (stereo not given), O=C(Nc1cc(C(F)(F)F)cc(C(F)(F)F)c1)Nc1cc(C(F)(F)F)cc(C(F)(F)F)c1, COc1ccc2ncc(F)c(CCN3CCC(NCc4cc(Br)c5c(c4)OCCO5)CC3)c2n1, O=C(Nc1ccc(F)cc1)c1nc2ccccc2nc1Cl, CCOC(=O)c1ccc(NC(=O)Nc2cccc(-c3cccc(-c4nc5ccccc5[nH]4)c3)c2)cc1, CCCCCCCCN1CCN(CCCCCCNc2c3ccccc3nc3ccccc23)CC1, CCC(C(=O)Nc1ccccc1)n1nc(-c2ccc(C)c(S(=O)(=O)N3CCCCC3)c2)ccc1=O (stereo not given), CC(C)(C)c1ccc(CNC(=O)c2ccc(CNC3CCC(N)CC3)s2)cc1 (stereo not given), COc1ccc2nccc(N3CCC(CCNCc4cc5c(cn4)OCCO5)CC3)c2c1, O=C(NC1CCC(N2CCC(c3nc4ccccc4s3)CC2)CC1)c1cc2ccccc2[nH]1 (stereo not given), COc1cc(NC(=O)c2cccs2)c(OC)cc1NC(=O)Nc1cccc(Cl)c1, CNC(=O)c1cc(S(=O)(=O)Nc2ccc(OC)cc2)cs1, CN(C)CCOc1ccc(N2CCN(CCCCNC(=O)c3ccc(NC(=O)c4ccc(Cl)cc4)cc3)CC2)cc1, C[C@@H]1CN(C(c2cccc(O)c2)c2cccc(C(=O)N(C)c3cccc(F)c3)c2)[C@@H](C)CN1C(c1cccc(O)c1)c1cccc(C(=O)N(C)c2cccc(F)c2)c1 (stereo not given in full), COc1ccc2nc(C)cc(NN=Cc3cccc(Cl)c3)c2c1, FC(F)(F)c1ccc2nc(-c3ccc(-c4ccc(CNCC5CCCO5)cc4)cc3)[nH]c2c1 (stereo not given), COc1ccc2c(NN=Cc3cccc([N+](=O)[O-])c3)ccnc2c1, CC(C)(C)c1ccc2nccc(Nc3cccc(O)c3)c2c1, COc1ccccc1-c1sccc1C(=O)NC1(c2cc(Cl)cc(Cl)c2)CCCC1, COc1ccc(-n2ccnc2)cc1CNC1CCN(CC2Cn3c(=O)ccc4ccc(F)c2c43)CC1 (stereo not given), COc1ccc(-c2nc(NC(=O)CSc3ccc([N+](=O)[O-])cc3)sc2C)cc1, Cc1cc(NN=Cc2ccc(F)cc2)c2cc(C(F)(F)F)ccc2n1, NC1=NC2(CCCCC2)N(OCC2CCCCC2)C(N)=N1, Cc1[nH]c(C)c(-c2ccc(OCc3cc(F)cc(F)c3)nc2)c(=O)c1Cl, O=C(Nc1cccc(CN2CCCN(CCc3ccccc3)CC2)c1)c1cc2ccccc2s1, O=C1NC(c2ccccc2)C2(CCN(CC(O)COc3cccc4ncccc34)CC2)O1 (stereo not given), O=C(Nc1cccc(CN2CCN(Cc3cccc(O)c3)CC2)c1)c1cc2ccccc2s1, O=S(=O)(Nc1ccc(-c2ccc(CN3CCCC3)cc2)cc1)c1cccc2cccnc12, CCCC(C)n1ccc2c3c(N)nc(N)nc3ccc21 (stereo not given), CC(CN(C)C)C(=O)Nc1cccc(-c2ccc(-c3nc4ccccc4[nH]3)cc2)c1 (stereo not given), O=C(NCCCCN1CCC(c2ccc(-c3ccco3)cc2)CC1)c1ccc(NC(=O)c2ccc(Cl)cc2)cc1, CCc1ccc(NC(=O)c2ccc(CN3CCCN(CCC(C)C)CC3)cc2)cc1, O=C(Nc1ccc(C(F)(F)F)cc1)Nc1cccc([N+](=O)[O-])c1, CC(C)(C)c1ccc(CN(C[C@@H](O)CNS(=O)(=O)c2cc(Cl)cc(Cl)c2)C(C)(C)C)cc1, CCCCCN1CCCC(CNS(=O)(=O)c2ccc(C(=O)Nc3ccc(C(F)(F)F)cc3)cc2)C1 (stereo not given), CC(C)(C)N1CCC(N(Cc2ccc(-c3ccc(C(F)(F)F)cc3)cc2)C(=O)Cn2c(CCc3cccc(F)c3F)cc(=O)c3cccnc32)CC1, CS(=O)(=O)NCCCNCc1ccc(-c2cccc(-c3nc4ccc(F)cc4[nH]3)c2)cc1, OC[C@H]1CCCN1CC#Cc1cc2c(Nc3ccc(OCc4cccc(F)c4)c(Cl)c3)ncnc2s1, Nc1ccc(-c2nc3ccc(-c4ccc5nc(-c6ccc(N)cc6)[nH]c5c4)cc3[nH]2)cc1, Cc1cccc2[nH]c(-c3ccc(-c4cccc(C(=O)NCCc5cn(C)cn5)c4)s3)nc12

What follows are compounds tested against Protein kinase 7 (PK7), Plasmodium falciparum 3D7 (PF3D7_0213400) (UniProt Q7YTF7) (assay: inhibition of Plasmodium PK7 catalytic activity – biochemical, TCAMS antimalarial set, Kinase-Glo luminescence (AID 1159587)). Details: recombinant PfPK7, Kinase-Glo ATP depletion luminescence.
Protein kinase 7 (PK7), Plasmodium falciparum 3D7 (PF3D7_0213400), sequence (Q7YTF7 1-343): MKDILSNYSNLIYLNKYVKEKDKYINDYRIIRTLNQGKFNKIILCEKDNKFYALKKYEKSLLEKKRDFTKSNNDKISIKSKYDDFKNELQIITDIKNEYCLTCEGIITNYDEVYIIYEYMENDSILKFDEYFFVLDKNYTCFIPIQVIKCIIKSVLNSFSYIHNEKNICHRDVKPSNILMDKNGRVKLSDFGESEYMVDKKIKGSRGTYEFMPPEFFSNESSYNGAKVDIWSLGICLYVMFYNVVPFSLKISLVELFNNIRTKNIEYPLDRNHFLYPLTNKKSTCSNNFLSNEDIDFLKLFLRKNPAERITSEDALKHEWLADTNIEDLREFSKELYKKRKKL

outcome, inactive:
COC(=O)c1ccc(CCCNCC(O)c2cccc(C(F)(F)F)c2)cc1 (stereo not given), O=C(Nc1cc(C(F)(F)F)cc(C(F)(F)F)c1)Nc1cc(C(F)(F)F)cc(C(F)(F)F)c1, COc1ccc2ncc(F)c(CCN3CCC(NCc4cc(Br)c5c(c4)OCCO5)CC3)c2n1, O=C(Nc1ccc(F)cc1)c1nc2ccccc2nc1Cl, CCOC(=O)c1ccc(NC(=O)Nc2cccc(-c3cccc(-c4nc5ccccc5[nH]4)c3)c2)cc1, CCCCCCCCN1CCN(CCCCCCNc2c3ccccc3nc3ccccc23)CC1, CCC(C(=O)Nc1ccccc1)n1nc(-c2ccc(C)c(S(=O)(=O)N3CCCCC3)c2)ccc1=O (stereo not given), CC(C)(C)c1ccc(CNC(=O)c2ccc(CNC3CCC(N)CC3)s2)cc1 (stereo not given), COc1ccc2nccc(N3CCC(CCNCc4cc5c(cn4)OCCO5)CC3)c2c1, O=C(NC1CCC(N2CCC(c3nc4ccccc4s3)CC2)CC1)c1cc2ccccc2[nH]1 (stereo not given), COc1cc(NC(=O)c2cccs2)c(OC)cc1NC(=O)Nc1cccc(Cl)c1, CNC(=O)c1cc(S(=O)(=O)Nc2ccc(OC)cc2)cs1, CN(C)CCOc1ccc(N2CCN(CCCCNC(=O)c3ccc(NC(=O)c4ccc(Cl)cc4)cc3)CC2)cc1, C[C@@H]1CN(C(c2cccc(O)c2)c2cccc(C(=O)N(C)c3cccc(F)c3)c2)[C@@H](C)CN1C(c1cccc(O)c1)c1cccc(C(=O)N(C)c2cccc(F)c2)c1 (stereo not given in full), COc1ccc2nc(C)cc(NN=Cc3cccc(Cl)c3)c2c1, FC(F)(F)c1ccc2nc(-c3ccc(-c4ccc(CNCC5CCCO5)cc4)cc3)[nH]c2c1 (stereo not given), COc1ccc2c(NN=Cc3cccc([N+](=O)[O-])c3)ccnc2c1, CC(C)(C)c1ccc2nccc(Nc3cccc(O)c3)c2c1, COc1ccccc1-c1sccc1C(=O)NC1(c2cc(Cl)cc(Cl)c2)CCCC1, COc1ccc(-n2ccnc2)cc1CNC1CCN(CC2Cn3c(=O)ccc4ccc(F)c2c43)CC1 (stereo not given), COc1ccc(-c2nc(NC(=O)CSc3ccc([N+](=O)[O-])cc3)sc2C)cc1, Cc1cc(NN=Cc2ccc(F)cc2)c2cc(C(F)(F)F)ccc2n1, NC1=NC2(CCCCC2)N(OCC2CCCCC2)C(N)=N1, Cc1[nH]c(C)c(-c2ccc(OCc3cc(F)cc(F)c3)nc2)c(=O)c1Cl, O=C(Nc1cccc(CN2CCCN(CCc3ccccc3)CC2)c1)c1cc2ccccc2s1, O=C1NC(c2ccccc2)C2(CCN(CC(O)COc3cccc4ncccc34)CC2)O1 (stereo not given), O=C(Nc1cccc(CN2CCN(Cc3cccc(O)c3)CC2)c1)c1cc2ccccc2s1, O=S(=O)(Nc1ccc(-c2ccc(CN3CCCC3)cc2)cc1)c1cccc2cccnc12, CCCC(C)n1ccc2c3c(N)nc(N)nc3ccc21 (stereo not given), CC(CN(C)C)C(=O)Nc1cccc(-c2ccc(-c3nc4ccccc4[nH]3)cc2)c1 (stereo not given), O=C(NCCCCN1CCC(c2ccc(-c3ccco3)cc2)CC1)c1ccc(NC(=O)c2ccc(Cl)cc2)cc1, CCc1ccc(NC(=O)c2ccc(CN3CCCN(CCC(C)C)CC3)cc2)cc1, O=C(Nc1ccc(C(F)(F)F)cc1)Nc1cccc([N+](=O)[O-])c1, CC(C)(C)c1ccc(CN(C[C@@H](O)CNS(=O)(=O)c2cc(Cl)cc(Cl)c2)C(C)(C)C)cc1, CCCCCN1CCCC(CNS(=O)(=O)c2ccc(C(=O)Nc3ccc(C(F)(F)F)cc3)cc2)C1 (stereo not given), CC(C)(C)N1CCC(N(Cc2ccc(-c3ccc(C(F)(F)F)cc3)cc2)C(=O)Cn2c(CCc3cccc(F)c3F)cc(=O)c3cccnc32)CC1, CS(=O)(=O)NCCCNCc1ccc(-c2cccc(-c3nc4ccc(F)cc4[nH]3)c2)cc1, OC[C@H]1CCCN1CC#Cc1cc2c(Nc3ccc(OCc4cccc(F)c4)c(Cl)c3)ncnc2s1, Nc1ccc(-c2nc3ccc(-c4ccc5nc(-c6ccc(N)cc6)[nH]c5c4)cc3[nH]2)cc1, Cc1cccc2[nH]c(-c3ccc(-c4cccc(C(=O)NCCc5cn(C)cn5)c4)s3)nc12
